Results: the supplement of paper PMC7411054
Structures can show the parent of a compound that is named as a salt.

The compounds below were run on A549-GM130-SQSTM1 (assay: lowest phenotypically active concentration; higher = less potent). Conditions: treatment time: 24 h.
Method in brief: (§1)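 Each of fifteen gene-edited A549, HepG2 and WPMY1 reporter lines, marked with BFP for segmentation and GFP and RFP/FusionRed, was treated in four wells at 0.3, 1, 3 or 9 µM for 24 h prior to live imaging. Normalisation of per-well live-cell features used solvent control wells. Deviation needed ≥3 of 4 wells beyond the 95th percentile of control Euclidean distances, and reproducibility needed a median replicate Pearson correlation above the 95th percentile of non-replicates. Both were required for phenotypic activity.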

Lowest phenotypically active concentration, ≤ 0.3 µM:
C[C@H]1COCCN1c1cc(C2(S(=O)(=O)C3CC3)CC2)nc(-c2ccc(NC(=S)NCCO)cc2)n1

Lowest phenotypically active concentration, 9 µM:
N#Cc1c(C2CCNCC2)cc(-c2c(O)cccc2OCC2CC2)nc1N
C=CC(=O)Nc1cccc(Nc2nc(Nc3ccc(OCCOC)cc3)ncc2F)c1

Lowest phenotypically active concentration, 3 µM:
COc1cc(N2CCC(N3CCN(C)CC3)CC2)ccc1Nc1ncnc(Nc2ccccc2S(=O)(=O)C(C)C)n1
Fc1ccccc1CNCc1ccc(-c2ccnc3[nH]ccc23)cc1 [OXA 06 dihydrochloride]

These compounds were tested on A549-TP53BP1-CLTA in the same assay as above. Conditions: treatment time: 24 h.
Method in brief: as §1

Lowest phenotypically active concentration, 9 µM:
O=C(Nc1ccc(-c2ccnc(Nc3ccc(N4CCOCC4)cc3)n2)cc1)[C@@H]1CCCN1
COc1cc2nc(-c3cc(F)ccc3O)nc(N[C@@H]3CNC[C@H]3C(C)(C)O)c2cc1OC
N#Cc1c(C2CCNCC2)cc(-c2c(O)cccc2OCC2CC2)nc1N
COc1cc(N2CCC(N3CCN(C)CC3)CC2)ccc1Nc1ncnc(Nc2ccccc2S(=O)(=O)C(C)C)n1

Lowest phenotypically active concentration, 3 µM:
COc1ccc(S(=O)(=O)N(C(C)=O)c2ccccc2/C=C/c2cc[n+]([O-])cc2)cc1
CC(C)(C)Nc1nc(Nc2ccc(C(N)=O)cc2)cc(N)c1C#N
c1ccc2c(c1)Cc1c(Nc3ccc4c(c3)OCCO4)n[nH]c1-2
COc1c(Nc2cc(C)[nH]n2)nc(Sc2ccc(S(=O)(=O)Cc3cccc([N+](=O)[O-])c3F)cc2F)nc1N1CCOCC1 [Centrinone]
COc1cc2c(NC3CCN(C(C)C)CC3)nc(N3CCC(F)(F)CC3)nc2cc1OCCCN1CCCC1
CN1c2ccccc2C(=O)N2CCc3c([nH]c4ccccc34)[C@H]21 [Evodiamine]
Cc1noc(C)c1-c1cc(O)cc(C(O)c2ccccc2)c1 (centres undefined)
C[C@H]1[C@H]2CC[C@H]3[C@@H]4CC=C5C[C@@H](N(C)C)CC[C@]5(C)[C@H]4CC[C@]23CN1C [Conessine]
COc1cc2c(cc1-c1c(C)noc1C)ncc1[nH]c(=O)n([C@H](C)c3ccccn3)c12 [I-BET 151 dihydrochloride]
OC[C@H]1O[C@@H](n2cnc3c(NCc4ccco4)ncnc32)[C@H](O)[C@@H]1O [Kinetin riboside]
C=CC(=O)Nc1cccc(Nc2nc(Nc3ccc(OCCOC)cc3)ncc2F)c1

Lowest phenotypically active concentration, ≤ 0.3 µM:
Cc1nc(Nc2ncc(C(=O)Nc3c(C)cccc3Cl)s2)cc(N2CCN(CCO)CC2)n1 [dasatinib]
O=C(NCc1cccc(O)c1)Nc1nc(-c2ccncc2)cs1 [RKI 1447 dihydrochloride]
COc1ccc(-c2ccc3ncc4c(c3c2)n(-c2ccc(N3CCNCC3)c(C(F)(F)F)c2)c(=O)n4C)cn1
CC(C)(C)c1cnc(CSc2cnc(NC(=O)C3CCNCC3)s2)o1
O=C(O)c1ccc(Nc2ncc3c(n2)-c2ccc(Cl)cc2C(c2c(F)cccc2F)=NC3)cc1
Cc1c(NC(=O)OC[C@@H]2COCCN2)cn2ncnc(Nc3ccc4c(cnn4Cc4cccc(F)c4)c3)c12
CCC(=O)N1CCN(c2ccc(-n3c(=O)ccc4cnc5ccc(-c6cnc7ccccc7c6)cc5c43)cc2C(F)(F)F)CC1 [Torin 1]
CC(=O)c1c(C)c2cnc(Nc3ccc(N4CCNCC4)cn3)nc2n(C2CCCC2)c1=O
CO[C@H]1C=CC=C(C)C(=O)NC2=CC(=O)C(NCCN(C)C)=C(C[C@@H](C)C[C@H](OC)[C@H](O)[C@@H](C)C=C(C)[C@@H]1OC(N)=O)C2=O [17-DMAG hydrochloride]
NC(=O)Nc1cc(-c2cccc(F)c2)sc1C(=O)N[C@H]1CCCNC1 [AZD 7762 hydrochloride]
Cc1c[nH]c2nccc(Oc3c(F)cc(Nc4cc(Cl)nc(N)n4)cc3F)c12
CON(C)C(=O)N1N=C(c2cc(F)ccc2F)S[C@@]1(CCCN)c1ccccc1 [ARRY 520 trifluoroacetate]
CC[C@H](CO)Nc1nc(NCc2ccc(-c3ccccn3)cc2)c2ncn(C(C)C)c2n1
Oc1cccc(-c2nc(N3CCOCC3)c3oc4ncccc4c3n2)c1 [PI 103 hydrochloride]
COc1cccc(-c2cc(F)ccc2[C@H]2Cc3nc(N)nc(C)c3C(=O)N2)n1
COc1cc(C(=O)NC2CCN(C)CC2)c(F)cc1Nc1ncc2c(n1)N(C1CCCC1)CC(F)(F)C(=O)N2C [TAK 960 hydrochloride]
CC[C@]1(O)C[C@@H]2CN(CCc3c([nH]c4ccccc34)[C@@](C(=O)OC)(c3cc4c(cc3OC)N(C=O)[C@H]3[C@@](O)(C(=O)OC)[C@H](OC(C)=O)[C@]5(CC)C=CCN6CC[C@]43[C@@H]65)C2)C1 [vincristine]
C[C@H]1COCCN1c1cc(C2(S(=O)(=O)C3CC3)CC2)nc(-c2ccc(NC(=S)NCCO)cc2)n1

Lowest phenotypically active concentration, 1 µM:
Nc1nc(Cl)nc2c1ncn2[C@@H]1O[C@H](CO)[C@@H](O)[C@@H]1F [clofarabine]
CC(C)n1nc(-c2cc3cc(O)ccc3[nH]2)c2c(N)ncnc21
Nc1cccc(-c2cc3c(Oc4cccc(O)c4)ncnc3[nH]2)c1
NC1(C(=O)N[C@@H](CCO)c2ccc(Cl)cc2)CCN(c2ncnc3[nH]ccc23)CC1
COc1cc(/C=C/c2ccc(OC)cc2OC)cc(OC)c1
Fc1ccccc1CNCc1ccc(-c2ccnc3[nH]ccc23)cc1 [OXA 06 dihydrochloride]
